Results reported in PubChem BioAssay AID589 (National Center for Advancing Translational Sciences (NCATS), 2007).
In all, about 59,000 compounds went through this assay and about 6,200 (11%) were called active. About 9% were inconclusive and are not listed. No stated cut-off is given here; in the data, active means max dye-equivalent concentration above about 10 nM; inconclusive means mostly about 1.1 nM to 9.6 nM; inactive means weaker than that. Many of the other results were omitted from the sample, so actives are more common in it than they were.

assay: qHTS Assay for Spectroscopic Profiling in 4-MU Spectral Region; settings: compound autofluorescence, 340/450 nm, 4-MU equivalents; hits give high values
Summary of the method: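 Intrinsic fluorescence at 340/450 nm (ex/em) was read after 15 min at room temperature in pH 8.0, 100 mM Tris. Each compound concentration expressed as 4-MU-equivalent concentration from a six-point 4-MU standard series on each plate.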

Structure (SMILES)	max dye-equivalent concentration
C[C@H]1O[C@@H](CC(=O)O)Cc2c1c(O)c1c(O)cc(-c3cc(=O)c4c(=O)c5c(c(=O)c=4c3=O)C[C@H](CC(=O)O)O[C@@H]5C)c(O)c1c2O	inactive
COc1ccc(S(=O)(=O)N2CCN(C(=O)c3cccs3)CC2)cc1OC	3300 nM (active)
COc1ccc2oc(C)c(NC(C)=O)c2c1	inactive
COc1cc(-c2noc(C3CCCN(S(=O)(=O)c4cccc(Cl)c4)C3)n2)cc(OC)c1OC (configuration not stated)	inactive
CCOCCCNS(=O)(=O)Cc1ccccc1	inactive
O=C(OCc1cc2ccccc2[nH]c1=O)c1cccnc1	inactive
O=C(NC1CCCCC1)c1ccc2c(=O)n(CC3CCCO3)c(=O)[nH]c2c1 (configuration not stated)	16 nM (active)
CCCCCOC(=O)NCCOC(=O)Nc1ccc(C(=O)OCC)cc1	inactive
Cc1ccc(OCC(=O)Nc2ccc(-c3nc4ncccc4o3)cc2)cc1	25 nM (active)
CCOC(=O)N1CCC(NC(=O)CN2C(=O)COc3ccc(C(C)(C)C)cc32)CC1	inactive
CC(Nc1nc(N2CCCC2)nc2ccccc12)c1ccccc1 (configuration not stated)	150 nM (active)
N=c1c2c3c(sc2ncn1CCCN1CCOCC1)CCCCC3	inactive
O=CN1CCN(C2CC(=O)N(c3ccc4c(c3)OCO4)C2=O)CC1 (configuration not stated)	inactive
O=C(CCC(=O)c1cccs1)NCc1ccccc1	inactive
COc1cccc(Cn2c(=O)c(-c3ccccc3)nc3cnc(OC)nc32)c1	inactive
COC(=O)NC1(C(F)(F)F)NC(=O)N(C2CCCCC2)C1=O (configuration not stated)	inactive
CC(C)C1Cc2c(sc3c2c(=O)n(-c2ccccc2)c2nncn32)CO1 (configuration not stated)	inactive
COC(=O)c1sc(NC(=O)c2ccc(OC)cc2OC)nc1C	inactive
CC(C)(C)n1nnnc1C(c1ccc2ncccc2c1)N1CCSCC1 (configuration not stated)	inactive
COc1cc2c(cc1OC)C(c1ccncc1)CC(=O)N2 (configuration not stated)	inactive
CCOC(=O)N1CCN(S(=O)(=O)c2cc3c(cc2C)NC(=O)CO3)CC1	inactive
O=C(NC1CC2CCCC(C1)N2C(=O)N1CCCCC1)C1CCCCC1 (configuration not stated)	inactive

Structure (SMILES)	max dye-equivalent concentration
O=C(Nc1cccc2c1CCCC2)C1CCN(C(=O)NC2CCCCC2)CC1	inactive
COC(=O)c1cc(C(=O)OC)cc(N2C(=O)CC(N3CCN(c4ccccc4)CC3)C2=O)c1 (configuration not stated)	inactive
Fc1ccc(-c2nnc(CSc3nnc(-c4ccc5c(c4)OCO5)o3)o2)cc1	inactive
O=C(Cn1nnc(-c2ccccc2)n1)NCc1ccc2c(c1)OCO2	inactive
COCCNC(=O)C(c1ccc(C)o1)N(Cc1cccs1)C(=O)c1snc(C(N)=O)c1N (configuration not stated)	110 nM (active)
O=C(Cn1nnc(-c2ccc3c(c2)OCO3)n1)NCc1ccco1	inactive
O=c1c2ccccc2nnn1CSc1nc2sc3c(c2c(=O)n1CC1CCCO1)CCC3 (configuration not stated)	inactive
c1ccc(-n2ncc3c(N4CCCC4)ncnc32)cc1	inactive
N#CC1=C(N)C(C#N)(C#N)[C@H](c2ccsc2)[C@H]2COCC=C12	13 nM (active)
COc1ccc(C(=O)N/N=C2/C(=O)c3c(C)cc(C)cc3CC2(C)C)cc1	inactive
CCc1nnc(NC(=O)c2ccc(S(=O)(=O)NC3CCCCC3)cc2)s1	inactive
CCS(=O)(=O)NCCc1ccc(OC)c(OC)c1	inactive
Cc1cc(C)c2c(n1)nn1c(N3CCOCC3)cc(C)nc21	6300 nM (active)
CCC(c1nnnn1Cc1ccco1)N(Cc1cc2cc(OC)ccc2[nH]c1=O)C1CCCCC1 (configuration not stated)	22 nM (active)
COc1cccc(OC)c1OCCN1CCN(C(=O)c2ccco2)CC1	inactive
COC(=O)Cc1cc(=O)n(-c2nc3ccccc3s2)[nH]1	inactive
CC(C(=O)Nc1ccccc1-c1ccccc1)N1CCOCC1 (configuration not stated)	inactive
CC1(C)Cc2c(C#N)c(SCc3nc4ccccc4[nH]3)nc(N3CCOCC3)c2CO1	28 nM (active)
COC(=O)CN(c1cccc(C(C)=O)c1)S(C)(=O)=O	inactive
CCC(c1nnnn1C1CCCC1)N(Cc1cccs1)Cc1cc2cccc(C)c2[nH]c1=O (configuration not stated)	inactive
CCCC(=O)Nc1cccc(-c2cn3ccsc3n2)c1	inactive
COc1cccc(-c2nc(Nc3ccncc3)c3ccccc3n2)c1	inactive

Structure (SMILES)	max dye-equivalent concentration
O=C(NCCC1=CCCCC1)C1CCN(Cc2cnn(-c3ccccc3)c2-n2cccc2)CC1	inactive
NC[C@@H]1O[C@H](O[C@@H]2[C@H](O[C@@H]3O[C@H](CO)[C@@H](COC[C@H]4O[C@@H](CN)[C@@H](O)[C@@H](O)[C@@H]4N)[C@@H]3O)[C@@H](O)[C@@H](N)C[C@H]2N)[C@@H](N)[C@H](O)[C@@H]1O	inactive
c1ccc2c(CNn3cnnc3)cccc2c1	inactive
O=C1CC2(CCCCC2)Oc2ccc(OCC(=O)N3CCOCC3)cc21	1200 nM (active)
CC(c1nnc(SCC(=O)Nc2sccc2C#N)n1-c1ccc(Cl)cc1)N(C)C (configuration not stated)	inactive
O=C1NC(c2cc3c(cc2Cl)OCO3)Oc2ccccc21 (configuration not stated)	inactive
CCCCn1c(SCC(=O)NCCc2ccc(OC)c(OC)c2)nc2c1c(=O)n(C)c(=O)n2C	inactive
CC(=O)OC(C)C[N+](C)(C)C (configuration not stated)	500 nM (active)
COC(=O)c1cnn2c(C(F)(F)F)cc(-c3ccco3)nc12	970 nM (active)
O=C(c1csnn1)N1CCC2(CC1)CN(c1ncccn1)C2	inactive
CCOC(=O)N1CCN(C(=O)CSc2nnc(-c3c[nH]c4ccccc34)n2CCOC)CC1	inactive
N#Cc1ccc(COC(=O)Cn2nnc(-c3ccccc3)n2)cc1	inactive
CC(C)(C)n1nnnc1C(c1cccs1)N(Cc1cccnc1)CC1CCCO1 (configuration not stated)	inactive
CC(C)C(=O)N1CCN(c2nc(-c3ccccc3)c3c(c2C#N)CC(C)(C)OC3)CC1	190 nM (active)
Nc1nc(SCCOc2ccccc2)n[nH]1	inactive
FC(F)(F)c1nnc2sc(-c3ccco3)nn12	inactive
COc1ccc(NC(C)=O)cc1NC(=O)CN1CCN(C2c3ccccc3-c3ccccc32)CC1	inactive
CCOC(=O)c1cc(-c2nnc(-c3cc(OC)c(OC)c(OC)c3)o2)c(C)nc1C	24 nM (active)
COCCNc1cc(-c2c(C)noc2C)ncn1	11 nM (active)
Cn1c(NC(=O)c2ccco2)c(-c2ccccc2Cl)c(=O)c2ccccc21	inactive
CCSc1nc2c(c(=O)[nH]1)C(c1cccnc1)C(C(=O)OC(C)C)=C(C)N2 (configuration not stated)	10 nM (active)
CCCCC(=O)N1CC2(C)CN(C(=O)CCCC)CC(C)(C1)C2=O	inactive

Structure (SMILES)	max dye-equivalent concentration
O=C(Nc1ccccc1F)C1C2C=CC3(O2)C1C(=O)N(c1cccnc1)C3C(=O)NC1CCCCC1 (configuration not stated)	inactive
CCC(=O)Nc1nc2ccccc2n1Cc1ccccc1C	inactive
O=c1c(-c2ccc3c(c2)OCCO3)c(C(F)(F)F)oc2cc(O)cc(O)c12	inactive
Cc1cc(C)c2nc(SCCC#N)nc(C)c2c1	inactive
Cc1cc(C)nc(NC(=O)C(C)N2C(=O)c3ccccc3C2=O)n1 (configuration not stated)	inactive
CCC(=O)Nc1sc(C(=O)N2CCCCC2)c(C)c1C#N	inactive
COc1cccc(NC(=O)CN(C)S(=O)(=O)c2ccc(C)cc2)c1	inactive
COc1ccc(-c2nn(-c3ccccc3)cc2C(=O)Nc2nc(CC(C)=O)ns2)cc1	inactive
Cn1c(=O)n(C)c2cc(CNc3ccc(N4CCOCC4)c(C(=O)O)c3)ccc21	18 nM (active)
COc1ccc(OC)c(NC(=O)Cn2c(=O)oc3ccccc32)c1	inactive
CCNc1nc(SCCOc2ccccc2)nc(N(C)C)n1	inactive
O=C(Nc1cccc(F)c1)N1CC2(CCN(C(=O)c3csnn3)CC2)C1	inactive
NC(=O)C1CCN(C(=O)c2ccc(C(F)(F)F)cc2)CC1	inactive
COC(=O)c1c(NC(=O)CSc2nncs2)sc2c1CCCCC2	inactive
COc1ccc(C(=O)NC(=O)CSc2nnc(-c3ccco3)n2-c2ccccc2)cc1	inactive
Cc1c(S(=O)(=O)O)ccc(N=Nc2c(O)c(C(=O)O)cc3ccccc23)c1Cl	11 nM (active)
Cc1cccn2c(=O)c3cc(C(=O)N4COCC4(C)C)n(C)c3nc12	970 nM (active)
CCOc1cc(S(=O)(=O)NCc2ccc3c(c2)OCO3)ccc1F	inactive
O=C1CC(c2ccccc2)C(=O)N1c1cccc(O)c1 (configuration not stated)	inactive
Cc1cc(=O)[nH]c(SCC(=O)N2c3ccccc3CC2C)n1 (configuration not stated)	inactive
Cc1cccc2nc(CNc3ccc(F)cc3)cn12	inactive
Cc1ccc(S(=O)(=O)c2nc(NCCCn3ccnc3)sc2Cl)cc1	inactive

Structure (SMILES)	max dye-equivalent concentration
COc1ccc(CNC(=O)c2cc3c(=O)n4ccccc4nc3n(CC3CCCO3)c2=N)cc1 (configuration not stated)	270 nM (active)
O=C1CC(c2cccc(Br)c2)C2=C(CCCC2=O)N1 (configuration not stated)	43 nM (active)
CSc1nsc(SC)c1NC(=O)OC1CCCCC1	inactive
FC(F)(F)c1ccccc1-c1nc(-n2ccnc2)c2ccccc2n1	inactive
COc1ccccc1NC(=O)C1=C(C)NC2=C(C(=O)CCC2)C1c1ccc(C)o1 (configuration not stated)	16 nM (active)
Cc1cc(C(=O)CC#N)c(C)n1CC(F)(F)F	inactive
c1cncc(-c2nc(N3CCNCC3)c3ccccc3n2)c1	inactive
CC(=O)N1CCC2(CC1)CCN(c1ccncc1)CC2	inactive
CCCc1[nH]nc2c1C(c1c(C)nn(-c3ccccc3)c1Cl)C(C#N)=C(N)O2 (configuration not stated)	inactive
CCOC(=O)C1CCN(C(=O)C2CCN(S(=O)(=O)CC)CC2)CC1	inactive
c1cnn(-c2cc(N3CCOCC3)ncn2)c1	inactive
COc1ccc2oc(=O)c(C(=O)N3CCCc4ccccc43)cc2c1	inactive
O=C(Nc1c2c(nn1-c1ccc(F)cc1)CS(=O)C2)C12CC3CC(CC(C3)C1)C2 (configuration not stated)	inactive
O=C(NC(=O)c1ccc(Cl)c(Cl)c1)OC1CCS(=O)(=O)C1 (configuration not stated)	inactive
CN(C(=O)c1ccccn1)c1nnc(-c2ccccn2)s1	inactive
Cn1cccc1C(=O)Nc1nccs1	inactive
CSCCC(NS(=O)(=O)/C=C/c1ccccc1)C(=O)N1CCC(C)CC1 (configuration not stated)	inactive
COC(=O)c1ccc(N(CC(=O)NC2CCCC2)C(=O)CNC(=O)c2ccco2)cc1	inactive
O=C(c1csnn1)N1CCC2(CCN(Cc3nccs3)CC2)CC1	inactive
